# Bioassay records (PubChem BioAssay)
# In the library only some 4.3% were active in any assay of this set; here they are far more common.
# dFosB activator – activators of mouse delta FosB homodimer; P13346; purified delta FosB, TAMRA-CDK5 oligo fluorescence polarization; percent of positive-control signal above neutral wells; activation, % at 25 µM; actives 0.99% (n = 340,000);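 active = mean activation above about 17%, with every replicate also reaching it, limit read from the data, passing the limit was not always enough; inconclusive = only one of the two conditions met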
# Target sequence (P13346 whole entry, looked up): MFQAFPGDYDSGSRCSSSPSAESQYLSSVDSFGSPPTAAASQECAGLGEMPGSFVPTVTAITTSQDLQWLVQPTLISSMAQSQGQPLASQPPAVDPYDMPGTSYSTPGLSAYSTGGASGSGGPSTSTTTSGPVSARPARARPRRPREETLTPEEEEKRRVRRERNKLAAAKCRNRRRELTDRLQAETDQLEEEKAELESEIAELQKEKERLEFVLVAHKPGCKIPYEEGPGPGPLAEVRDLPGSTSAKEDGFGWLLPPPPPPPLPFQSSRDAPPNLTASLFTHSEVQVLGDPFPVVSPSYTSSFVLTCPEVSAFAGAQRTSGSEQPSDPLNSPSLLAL
# NALP1 yeast inh – inhibitors of NALP1 inflammasome in yeast; S. cerevisiae NALP1/ASC/caspase-1 growth, X-gal OD620, 72 h; inhibition, % at 10 µM; actives 0.61% (n = 280,000); AID 2071; in the data active = inhibition mostly above about 24%, no sharp cut-off; inactive = mostly below about 32%
# NR3A LBD binder – NR3A (human) ligand-binding domain modulation | NR3A LBD differential scanning fluorimetry, Tm shift; 0% = protein alone, 100% = glycine-bound protein | Tm shift relative to glycine control, % at 25 µM | actives 2.5% (n = 340,000) | AID 1259313;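 active = melting temperature shift of at least 10% of the positive control shift, at one fixed dose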
# CR mimetic SO – yeast age-related superoxide inhibition as caloric restriction mimetic | S. cerevisiae aged cells, superoxide DHE fluorescence; active compounds read low | superoxide response (% of plate mean), % at 10 µM | actives 0.18% (n = 330,000) | AID 2690;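 active = superoxide response under a set limit, about three screen SD below normal, cut at about 65% in these data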;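 also: yeast aged for seven days with compound at 30 °C before DHE staining; 100% = average MFI of all compound-treated wells on the plate with controls excluded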
# UBC13 polyUb – human UBC13 polyubiquitination inhibition; P61088; UBC13 polyubiquitin chain formation, TR-FRET; inhibition, % at 20 µM; actives 0.47% (n = 330,000); AID 485273; in the data active = inhibition above about 45%, passing the limit was not always enough; inconclusive = no clear call, values can overlap the other calls
# Target sequence (P61088 whole entry, looked up): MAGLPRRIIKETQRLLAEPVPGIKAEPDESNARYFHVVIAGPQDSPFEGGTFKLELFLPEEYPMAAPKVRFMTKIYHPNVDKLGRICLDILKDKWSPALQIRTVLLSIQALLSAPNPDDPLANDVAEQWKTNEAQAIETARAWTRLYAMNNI
# The depositor's hits bear a star; ? = inconclusive; nt = no result shown.
SMILES,dFosB activator,NALP1 yeast inh,NR3A LBD binder,CR mimetic SO,UBC13 polyUb
COc1ccc2oc(-c3ccc(NC(=O)c4ccc(N5CCOCC5)c([N+](=O)[O-])c4)cc3)nc2c1,-2,33,37*,97,-18
O=C(c1ccco1)N1CCN(C(=O)c2ccc(CS(=O)c3ccc(F)cc3)o2)CC1 (stereo unspecified),-2,44*,-2,95,-4
CC(=O)NC1=C(NC2CCS(=O)(=O)C2)C(=O)c2ccccc2C1=O (stereo unspecified),1,40,13*,188,-44
Cc1ccc(C)c(N2CCN(C(=O)CN3C(=S)NC(C)(C)CC3C)CC2)c1 (stereo unspecified),-6,-9,-1,107,1
COc1ccc(OC)c(CNC(=O)C2CCN(S(=O)(=O)N3CCC(C)CC3)CC2)c1,-3,-6,-1,106,3
COc1ccc(Cl)cc1NC(=S)NCCSc1ccc(C)cc1,-1,-17,25*,107,-6
Cc1ccc(-c2cc(N)nc(-c3ccccc3)c2)cc1,-12,18,-8,94,9
O=C(c1cncc(Br)c1)N1CCc2ccccc2C1,-2,6,15*,97,-4
COc1ccc(CNC(=O)CN(CCC(C)C)S(=O)(=O)c2ccc3c(c2)OCCO3)cc1,-2,9,154*,92,8
CC(O)CNc1nc2c(c(=O)n(Cc3cccc(Cl)c3)c(=O)n2C)n1C (stereo unspecified),-2,6,0,131,2
CSc1ccc(-c2sc(Nc3ccccc3)n[n+]2-c2ccccc2)cc1,0,11,-3,97,-1
O=C(NCc1ccccc1Cl)c1ccccc1Oc1ccccc1,-7,22,11*,98,-5
Cc1ccc(Nc2ccc(C(=O)NCCc3ccccc3)cn2)cc1,3,16,24*,101,-8
Cc1cccc(C(=O)N2CCCC(N3CCN(c4cccc(Cl)c4)CC3)C2)n1 (stereo unspecified),0,13,13*,98,6
CNC(=S)Nc1cccc([N+](=O)[O-])c1,-8,-5,1,105,7
COC(=O)c1ccc2nc(NC(=O)C(C)C)sc2c1,-9,-2,-3,91,5
COc1ccc(C(=O)Nc2cc(-c3ccc(C)cc3)no2)cc1,-14,13,11*,85,7
O=C(O)c1cc(-c2ccc(Cl)c(Cl)c2)n(-c2ccccc2)n1,-3,-6,nt,126,4
O=C(CSc1nc(-c2ccccc2)nc2c1Cc1ccccc1O2)Nc1ccc(C(=O)O)cc1,-49,-8,32*,nt,nt
COc1ccc(CNC(=O)NCCc2c[nH]c3ccccc23)cc1,0,4,-6,105,4
COc1ccccc1C(=O)Nc1ccc(S(=O)(=O)Nc2cc(C)nc(C)n2)cc1,-7,-3,16*,95,-1
O=C(Cn1cc2c(n1)CCCC2)NCCCN1CCN(Cc2ccccc2)CC1,-5,0,0,95,-3
CC(=O)Nc1ccc(S(=O)(=O)Nc2nc3ccccc3nc2Nc2ccc(O)cc2)cc1,2,7,17*,101,15
CCc1nnc(SCC(=O)Nc2ccc(NC(C)=O)cc2)n1-n1cccc1,-3,nt,18*,112,-7
CNc1oc(/C=C/c2cccc(OC)c2)nc1C#N,-10,17,23*,98,22
SMILES,dFosB activator,NALP1 yeast inh,NR3A LBD binder,CR mimetic SO,UBC13 polyUb
O=C(O)c1cccc(NC(=O)c2ccccc2)c1,-3,nt,-1,nt,nt
CCn1cc(/C=N/NC(=O)c2cc3c(ccc4ccccc43)o2)c2ccccc21,-5,7,26*,107,-8
Cc1ccc(O)c(-c2cc(-c3ccccc3F)[nH]n2)c1,-7,-6,4,102,12
O=C(Nc1ccccc1-c1ccccc1)c1cccc(C(F)(F)F)c1,-2,21,18*,91,-9
CCc1ccc2oc(C(=O)NCCc3ccc(S(N)(=O)=O)cc3)cc(=O)c2c1,1,7,15*,107,4
COc1ccc2[nH]c3c(=O)n(CCCC(=O)NC4CCCCC4C)c(=S)[nH]c3c2c1 (stereo unspecified),52*,-8,2,109,-13
Cn1nc(OC(=O)Nc2cccc(Cl)c2)cc1C(F)(F)F,-9,20,15*,101,-5
COc1ccc(Cl)cc1NC(=O)C1COc2ccccc2O1 (stereo unspecified),2,5,-20,97,-8
CC(C)CN1CCN(CCCOC(=O)Nc2cccc3ccccc23)CC1C (stereo unspecified),5,nt,0,nt,nt
Cc1c(NC(=O)c2ccc(F)cc2)c(=O)n(-c2ccccc2)n1C,0,36*,-1,93,0
COc1ccc(N=c2cc(-c3ccc(OC)cc3)oc3ccccc23)cc1,12,47,-14,95,0
Cc1noc(/C=C/N(C)C)c1S(=O)(=O)N(C)Cc1ccc(F)cc1,-3,6,0,88,-8
COc1ccc(CNC(=O)CN(C(=O)c2csnn2)c2cccc3ccccc23)cc1,-17,25,3,88,-4
O=C(NCc1cccc(Cl)c1)c1ccc(N2CC3CC(C2)c2cccc(=O)n2C3)c(NC(=O)c2cccnc2)c1 (stereo unspecified),-12,7,-2,104,-14
Cc1c(NC(=O)C(C)OC(=O)c2ccc(NC(=O)CC#N)cc2)c(=O)n(-c2ccccc2)n1C (stereo unspecified),-9,nt,1,98,4
COc1ccc(Cl)cc1NC(=O)CN(C)C(=O)CCNC(=O)c1ccccc1OC,-2,nt,-3,116,6
O=C1N=c2ccccc2=C1c1sc(=S)n(-c2ccc(O)cc2)c1O,1,-4,29*,111,-44
O=C(c1ccc(OC2CCN(Cc3ccc(C(F)(F)F)cc3)CC2)cc1)N1CCCCC1,-22,29,0,79,-6
O=C(Cn1c(=O)oc2cc(S(=O)(=O)N3CCCC3)ccc21)N1CCN(c2ccccc2)CC1,4,39*,1,102,-8
O=C(NNC(=O)c1cccc2ccccc12)c1ccc(Cl)cc1Cl,3,nt,23*,nt,nt
CC(CCc1ccccc1)NC(=O)CCC1CCCC1 (stereo unspecified),nt,nt,0,111,4
CC(=O)N(C(C)=O)c1ncnc2c1c(-c1ccc(Cl)cc1)nn2C(C)(C)C,-9,8,-2,90,2
CCOC(=O)c1ccc(NC(=O)Oc2cc(C)c(Cl)cc2C(C)C)cc1,-4,20,15*,92,7
CCOC(=O)c1nnn(-c2nonc2N)c1CSc1ccccc1,-2,21,0,99,10
O=C(NNC(=O)c1cccc2ccccc12)c1cccc(Br)c1,1,nt,4,nt,nt
COC(CNC(=O)c1ccc2nc(-c3cccs3)c(-c3cccs3)nc2c1)OC,-8,17,16*,120,12
